High-throughput results deposited in PubChem BioAssay by National Center for Advancing Translational Sciences (NCATS).
Compounds with a hit are over-represented: about 19% of the library has one in this group of screens.
MARV entry inh = inhibitors of Marburg virus binding or cell entry; Marburg virus pseudotyped entry inhibition, cell reporter; Potency, µM (titrated, usually from 37.8 µM), for inactives: at the top dose activity change, negative = inhibition, most hits filed as inhibitors; actives 1.8% (n = 300,000); AID 540276; calls by dose curve; tested in HEK293 cells; note: potency is the fitted concentration of half-maximal effect; % is set by controls: 0 for no effect and ±100 for the full control effect
Pf growth 96h = P. falciparum growth inhibition at 96 hour, primary screen for plastid delayed-death inhibitors. P. falciparum luciferase reporter growth, 96 h. Potency, µM (highest dose often 28.7 µM), without a hit: at the highest dose activity change, negative = inhibition, usual class: inhibitors. actives 6.9% (n = 320,000). AID 504834; note: potency is the fitted concentration of half-maximal effect; % is set by controls: 0 for no effect and ±100 for the full control effect
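96 h incubation, 37 C, 5% CO2, of luciferase-reporter P. falciparum-infected RBCs (2% hematocrit, 0.05% parasitemia final) with test compounds; endpoint luminescence.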
Shiga toxin inh = inhibitors of Shiga toxin in Vero cells; Vero cells, Shiga toxin protein synthesis inhibition reporter; inhibition, % at 38.7 µM; actives 9.2% (n = 290,000); AID 2315; in the data active = inhibition mostly above about 28%, no sharp cut-off; inactive = mostly below about 43%; note: 0% is about no effect
Pf growth 48h = inhibits P. falciparum growth in the first generation, 48 h; actives 5.9% (n = 310,000); AID 504832; Potency, µM (titrated, usually from 28.7 µM), without a hit: at the top dose activity change, negative = inhibition, hits mostly inhibitors; P. falciparum luciferase growth in erythrocytes, 48 h; note: potency is the fitted concentration of half-maximal effect; % is set by controls: 0 for no effect and ±100 for the full control effect
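A one-generation exposure of luciferase-tagged malaria parasites in RPMI 1640/Albumax erythrocyte culture, 37 C and 5% CO2. Inhibition is inferred from decreased luminescence after adding detection reagent.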
Cycloheximide cs = counter-screen for Shiga toxin inhibitors: cycloheximide protein synthesis inhibition | cell reporter, cycloheximide protein synthesis inhibition counterscreen | max response, % | actives 12% (n = 300,000); in the data active = max response mostly above about 13%, no sharp cut-off; inactive = mostly below about 14%; note: read at 38.3 µM for the half of the compounds with a filed dose; 0% is about no effect
Lassa entry inh = inhibitors of Lassa virus binding or cell entry. Potency, µM (doses to about 37.9 µM), without a hit: at the highest dose activity change, negative = inhibition, most hits filed as inhibitors. actives 1.2% (n = 300,000). AID 540256. Lassa virus pseudotype entry inhibition, cell reporter; calls by dose curve; tested in HEK293 cells; note: potency is the fitted concentration of half-maximal effect; % is set by controls: 0 for no effect and ±100 for the full control effect; nearly all actives have a fitted effect of over 50% in size
Numbers without * were called inactive; ? = inconclusive; . = no result given; [ ] = another dose, or the depositor's remark. Unless noted, calls come from the whole dose curve; as a rule, active = well fitted inhibition curve with a large enough effect; inconclusive = small, poorly fitted or top-dose-only effect, or another doubt; inactive = no such curve, though single readings can be large or run the other way.

SMILES	MARV entry inh	Pf growth 96h	Shiga toxin inh	Pf growth 48h	Cycloheximide cs	Lassa entry inh
CC1(C)CC(=O)C2=C(C1)OC(N)=C(C#N)C2c1ccoc1 (stereo not given)	4%[46.1 µM]	-6%	14	-10%	0	6%[46.1 µM]
Cc1ccc(S(=O)(=O)Nc2nc(C)c(C(=O)NNS(=O)(=O)c3cc(C)ccc3C)s2)cc1	-13%[46.1 µM]	-6%	-3	-19%	1	5%[46.1 µM]
CC(C)CC(COCc1cccc(C(F)(F)F)c1)N1CCN(C(=O)c2cccc(C(F)(F)F)c2)CCC1=O (stereo not given)	?	15µM*	-12	?	-5	?
CC(=O)Nc1ccc(S(=O)(=O)NC2(C(F)(F)F)NC(=O)N(c3ccc(C)cc3)C2=O)cc1 (stereo not given)	23%	9.3µM*	-10	9%	-2	14%
COc1ccc(C2NC(=S)NC3=C2CCc2cc(OC)ccc23)cc1 (stereo not given)	-22%	5.9µM*	-15	?	6	1%
Cc1ccc(-n2ncc3c(Nc4ccc5c(c4)OCCO5)ncnc32)cc1Cl	.	.	.	.	.	17%[46.1 µM]
CC(=O)OC1COC(OC(C)=O)CO1 (stereo not given)	?	.	.	.	.	21%[46.1 µM]
Cc1ccccc1CN1[C@@H](CC2CCCCC2)COCCS1(=O)=O	.	0%	1	?	1	.
Cc1ccc(C(=O)O/N=C(\N)c2ccccn2)cc1	?	-11%	-30	?	-18	?
COc1ccc(-c2noc(CCC(=O)NCc3cccnc3)n2)cc1	?	4%	-31	6%	-4	-4%
O=C(CCl)NCCN1C(=O)S/C(=C\c2cccnc2)C1=O	?	?	25	?	8	?
O=C(NCc1cc([N+](=O)[O-])ccc1O)c1cccnc1Sc1ccc(Cl)cc1	17%	?	43*	-17%	40*	0%
Cc1ccc(C(=O)Nc2ccncc2)cc1[N+](=O)[O-]	.	?	-7	-19%	-3	.
CNC(=S)NNC(=O)c1cccs1	7%[46.1 µM]	11%	22	14%	-2	15%
CCOCCCNC(=O)/C=C1\Sc2ccccc2N(Cc2ccccc2F)C1=O	.	?	131*	14%	32*	.
O=C(O)C1CCCC2CN3CCc4c([nH]c5ccccc45)C3C(O)C21 (stereo not given)	25%[46.1 µM]	?	-6	-4%	-2	1%[46.1 µM]
NS(=O)(=O)c1ccc(Nc2nc(-c3ccc(F)cc3)cs2)cc1	?	-16%	17	30%	14	-1%
COc1ccccc1CNC(=O)c1cc2c(C)nn(Cc3ccc(F)cc3)c2s1	?	12µM*	-8	?	1	-27%
Cc1oc(-c2ccc(-c3ccccc3)cc2)nc1CN1CCN(CC(=O)N(C)C)CC1	9%	-5%	108*	0%	52*	8%
Cc1occc1C(=O)NC1CCCc2ccccc21 (stereo not given)	0%	6%	17	13µM*	10	12%
C=CCNC(=S)NNC(=O)COc1ccc(Br)cc1	0%	5.9µM*	2	2%	4	7%
Cc1ccc(CNC(=O)c2cccnc2Sc2cccc(Cl)c2)cc1	1%	55%	10	7%	0	?
CCN(CC(=O)Nc1ccc(NC(C)=O)cc1)C(=O)CSCC(=O)Nc1ccc(C)cc1	2%	8%	.	-4%	.	4%[46.1 µM]
CCN1CCc2ccccc2C1	.	26%	-9	-6%	-3	.
CCOc1ccccc1CNC(=O)C1CCCN(c2nc3ccccc3o2)C1 (stereo not given)	0%	3.7µM*	-6	12%	1	.
SMILES	MARV entry inh	Pf growth 96h	Shiga toxin inh	Pf growth 48h	Cycloheximide cs	Lassa entry inh
O=C(Nc1ccccc1)N1CCCC(c2nc(-c3ccc(F)cc3)no2)C1 (stereo not given)	-4%[46.1 µM]	?	42	1%	14	7%
O=C(/C=C/c1ccc(-c2ccc(F)cc2)o1)N1CCCC1	?	53%	64*	343%	39*	?
CNc1nc(C)c([N+](=O)[O-])c(Nc2ccc(OC)cc2)n1	?	-99%	0	8%	-2	9%
CCOC(=O)C1CCN(C(=O)CN(c2ccc(OC)cc2)S(=O)(=O)c2c(C)nn(C)c2C)CC1	-1%	7.4µM*	-15	.	-4	.
O=C(N1CCOCC1)N1CCN(C(c2ccccc2)c2ccccc2)CC1	-9%	?	-9	-20%	-4	-11%
COc1ccc(C(=O)Nc2nc3c(s2)CCCC3)cc1Cl	?	.	.	.	.	23%[46.1 µM]
Clc1cnc(N/N=C/c2ccco2)c(Cl)c1	?	96%	94*	282%	57*	?
CCNc1nc(SCC(N)=O)nc2sc3c(c12)CCN(C)C3	?	1µM*	-4	?	2	7%
CCOc1ccccc1OCC(=O)Oc1ccc(C)c(C)c1	.	12%	-3	30%	-1	.
O=C(Nc1ccccc1)NC1CCN(Cc2nnnn2C2CCCCC2)CC1	?	-12%	3	?	-1	-4%
CC(C)c1nc(SCC(=O)N2CCc3ccccc32)n[nH]1	18%[46.1 µM]	35%	47	76%	21*	-1%
C=CC[n+]1ccc2ccccc2c1C	?	-22%	-14	?	12	15%
CC(C)(C)CC(=O)NC(=S)NCCc1ccccc1	-13%	12µM*	62	-12%	30*	8%
COc1cccc(/C=C2/C(=O)NN(c3ccc(C)c(C)c3)C2=O)c1	13%[46.1 µM]	-4%	19	?	8.5*	17%[46.1 µM]
Cn1c(=O)n(Cc2ccccc2)c(=O)c2c1nc1n2CCCN1CCc1ccccc1	?	3.3µM*	-16	.	-9	-5%
COc1cc(NC(=O)c2ccnnc2)cc(C(=O)Nc2cccc(C(F)(F)F)c2)c1	.	4.1µM*	11	9.3µM*	1	.
O=C(OC1CCS(=O)(=O)c2sccc21)c1ccccc1 (stereo not given)	1%	-4%	-20	2%	3	-11%
O=C(CS(=O)(=O)c1ccc(F)cc1)NCc1ccccc1	22%[46.1 µM]	63%	.	11%	.	-4%
CN1CCN(C2Cc3ccccc3Sc3ccc(S)cc32)CC1 (stereo not given)	.	.	-10	.	-4	.
Cc1ccc(-c2csc(N/N=C/c3ccco3)n2)cc1	?	?	73*	?	35*	?
O=c1cc(CSc2nnnn2-c2ccccc2)nc2scc(-c3ccccc3)n12	-3%	8.3µM*	19	?	-1	1%
